Results taken from PubChem BioAssay AID492952 (Southern Research Specialized Biocontainment Screening …, 2010).
About 1,500 (65%) of roughly 2,300 compounds were called active. No rule for the calls is given here. The set was probably picked from earlier hits. The list shows a part of the results. Results with a measured potency or affinity are listed apart.

Assay: replicating M. tuberculosis growth inhibition, dose response, non-replicating M. tuberculosis project, H37Rv (AID 492952);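 also: Mycobacterium tuberculosis grown in culture; growth inhibition read after a week of incubation; 0% = bacteria alone untreated and 100% = bacteria with high antibiotic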
Details: series mostly up to 50 µM; inhibition: at the top concentration

| Compound | inhibition |
| --- | --- |
| CC(=O)CCC1CC(c2ccc(Cl)cc2)=NO1 (stereo unspecified) | -2.41% (inactive) |
| COC(=O)c1ccccc1NC(=O)C1CC(c2ccc(F)cc2)=NO1 (stereo unspecified) | 0.43% (inactive) |
| COc1ccc(OCCC(=O)OCC(=O)Nc2ccc(Br)cc2)cc1 | -1.7% (inactive) |
| CC(C)(C)c1ccc(OCCC(=O)OCC(=O)NC2CCCCC2)cc1 | 7.57% (inactive) |
| O=C(COc1ccc([N+](=O)[O-])cc1)NNC(=O)c1cccs1 | 1.87% (inactive) |
| CC/C(=C\c1oc2cc3ccccc3cc2[n+]1CC)Nc1ccccc1 | 7.42% (inactive) |
| Brc1ccc(OCCCCN2CCCCC2)cc1 | 4.82% (inactive) |
| CCOC(=O)c1c(-c2ccc(C)o2)csc1NC(=O)CN1CCCCC1 | -3.2% (inactive) |
| CCc1nnc(NC(=O)CN2CCN(c3ccccc3F)CC2)s1 | 2.97% (inactive) |
| COc1ccc2cc(C(=O)NCc3ccccc3)c(=O)oc2c1 | 2.96% (inactive) |
| COCCNC(=O)c1cc2cc(Cl)cc(Cl)c2oc1=O | 17.8% (inactive) |
| NC(=O)N/N=C/c1ccccc1OC(=O)c1cc2ccccc2oc1=O | -0.54% (inactive) |
| COc1cccc2cc(C(=O)c3ccc([N+](=O)[O-])cc3)oc12 | -3.88% (inactive) |
| CC(C)[C@H](NC(=O)c1ccc(Br)cc1)C(=O)NC1CCCCC1 | -2.73% (inactive) |
| Oc1ccc(Cl)cc1CNCc1ccc(F)cc1 | 6.19% (inactive) |
| O=C(N/N=C/c1cccc(F)c1)c1c(O)c2ccccc2[nH]c1=O | -1.02% (inactive) |
| O=C(N/N=C/c1coc2ccccc2c1=O)c1ccc(Cl)cc1 | -4.23% (inactive) |
| C=CCn1c(=O)c(C(=O)Nc2cccnc2)c(O)c2ccccc21 | 4.9% (inactive) |
| O=C1CC(N2CCSCC2)C(=O)N1CCc1ccccc1 (stereo unspecified) | -2.96% (inactive) |
| Cc1cc2ccccc2n1CCNC(=O)C(C)(C)C | 0.54% (inactive) |
| CC1CCN(CCOCCSc2ccc(Cl)cc2)CC1 | 3.18% (inactive) |

| Compound | inhibition |
| --- | --- |
| O=C(COc1ccc(Cl)cc1)Nc1ccc2[nH]ncc2c1 | -6.62% (inactive) |
| CCCCCCNC(=O)c1ccc(Br)o1 | -4.43% (inactive) |
| C=CCNc1nc(C(=O)OCC(=O)c2cccc(Br)c2)cs1 | -5.99% (inactive) |
| CCOc1ccc(OCc2ccc(C(=O)N/N=C(\C)c3ccccn3)cc2)cc1 | 6.16% (inactive) |
| COc1ccc(C(=O)Nc2ccccc2C(=O)N/N=C/c2ccco2)cc1 | -1.33% (inactive) |
| CC(=O)NCCOC(=O)Nc1sc(=S)n(C)c1C | 0.93% (inactive) |
| C/C(=N\Nc1ccc(Cl)cc1)c1ccccn1 | 5.57% (inactive) |
| Cc1cc(O)c(-c2cc(O)c(C)cc2O)cc1O | 7.62% (inactive) |
| COC(=O)c1ccc(COC(=O)CCS(=O)(=O)c2ccc(C)cc2)cc1 | 1.11% (inactive) |
| O=C(COC(=O)c1ccccn1)Nc1cccc(Cl)c1Cl | 7.17% (inactive) |
| CC(C)(C)C(=O)COc1ccccc1[N+](=O)[O-] | 5.63% (inactive) |
| COCCn1c(C)cc(C(=O)COC(=O)c2ccc(Br)o2)c1C | 2.14% (inactive) |
| C=CC[n+]1ccn(-c2nc3ccccc3nc2[N-]S(=O)(=O)c2cccs2)c1 | 0.1% (inactive) |
| CCCCSc1nnc(-c2cc(Br)ccc2N)c(=O)[nH]1 | 0% (inactive) |
| C/C(=N\NC(=O)c1cccs1)c1ccc2c(c1)OCO2 | 5.02% (inactive) |
| Cc1ccc(C(=O)CCNc2ccc(Br)cc2)o1 | 3.32% (inactive) |
| CC(Cc1cccs1)NC(=O)c1cccc(Cl)c1 (stereo unspecified) | 1.12% (inactive) |
| Cc1ccc(C(=O)CCNc2ccc(F)c(Cl)c2)o1 | -3.31% (inactive) |
| Cc1ccc(NC(CC(=O)c2ccccc2)C(=O)O)cc1Cl (stereo unspecified) | -5.41% (inactive) |
| COc1cc(C(=O)CCN2CCC(c3ccccc3)C2)cc(OC)c1OC (stereo unspecified) | 0.03% (inactive) |
| CC(C)COc1ccc(C(=O)CCN2CCCCC2)cc1 | 2.45% (inactive) |

| Compound | inhibition |
| --- | --- |
| CC(C)Oc1ccc(C(=O)CCN2CCCCC2)cc1 | -0.55% (inactive) |
| CCCCc1ccc(NS(=O)(=O)c2c(C)n(C)c(=O)n(C)c2=O)cc1 | 4.26% (inactive) |
| C=C(C)C1CC=C(C)/C(=N/NC(=O)CNc2ccc(OCC)cc2)C1 (stereo unspecified) | -10.1% (inactive) |
| CC1N(C)c2cccc3cccc(c23)N1C | 10% (inactive) |
| CCCCCCCCCCn1ccc(=N)cc1 | 21.1% (inactive) |
| CCc1ccc(OCCCC(=O)NCc2ccco2)cc1 | 3.11% (inactive) |
| Nc1ccc2c(c1)oc1ccccc12 | 11.9% (inactive) |
| CCOC(=O)c1cn(Cc2cccc(Cl)c2)nn1 | -2.8% (inactive) |
| COc1cc(/C=C2\C(=O)N(c3ccc(S(N)(=O)=O)cc3)N=C2C)ccc1OC(=O)c1ccco1 | 21.7% (inactive) |
| COc1cc(/C=N/Nc2ccc(Cl)c(C(=O)O)c2)ccc1OC(=O)c1ccco1 | -1.31% (inactive) |
| O=C(COc1ccccc1)NNc1nc2ccccc2s1 | 18.4% (inactive) |
| CC/C(=C\C=C\[C@@H]1C=C[C@@H]2CCC[C@H]2[C@@H]1C(=O)c1ccc[nH]1)[C@@H]1O[C@@H]([C@@H](C)C(=O)O)CC[C@@H]1C | 7.84% (inactive) |
| Cc1cccc(NCc2ccc([N+](=O)[O-])s2)c1 | 4.84% (inactive) |
| CCCc1nnc(-c2ccc(OC)cc2)o1 | 14.5% (inactive) |
| CCc1ccc(C(=O)NC2CCCCC2)s1 | 0.32% (inactive) |
| CCc1cc(C=NC2CCCCC2)c(O)s1 | -4.16% (inactive) |
| CC(=O)c1c(O)cc(=O)n(-c2ccccc2)c1-c1ccc(C)cc1 | 6.58% (inactive) |
| CCOC(=O)c1c(NC(=O)COC(=O)c2ccccn2)sc2c1CCC2 | 9.82% (inactive) |
| O=C(Oc1cccc([N+](=O)[O-])c1)c1ccc2c(=O)n3c(nc2c1)CCC3 | -8.67% (inactive) |
